{
  "source": "paper PMC4336329",
  "about": "(PLoS ONE, 2015)",
  "note": "About 14,000 (4.5%) of roughly 310,000 compounds showed an effect of 50% or more. The effect is printed as a negative number. The entries come from a sample that favours strong results as a whole.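 Further: peak tail current of the secondary pulse compared with the same well before compound.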",
  "data": [
    {"molecular_target": "human ether-à-go-go-related gene (hERG) potassium channel (human, UniProt Q12809)", "sequence (Q12809 whole entry, looked up)": "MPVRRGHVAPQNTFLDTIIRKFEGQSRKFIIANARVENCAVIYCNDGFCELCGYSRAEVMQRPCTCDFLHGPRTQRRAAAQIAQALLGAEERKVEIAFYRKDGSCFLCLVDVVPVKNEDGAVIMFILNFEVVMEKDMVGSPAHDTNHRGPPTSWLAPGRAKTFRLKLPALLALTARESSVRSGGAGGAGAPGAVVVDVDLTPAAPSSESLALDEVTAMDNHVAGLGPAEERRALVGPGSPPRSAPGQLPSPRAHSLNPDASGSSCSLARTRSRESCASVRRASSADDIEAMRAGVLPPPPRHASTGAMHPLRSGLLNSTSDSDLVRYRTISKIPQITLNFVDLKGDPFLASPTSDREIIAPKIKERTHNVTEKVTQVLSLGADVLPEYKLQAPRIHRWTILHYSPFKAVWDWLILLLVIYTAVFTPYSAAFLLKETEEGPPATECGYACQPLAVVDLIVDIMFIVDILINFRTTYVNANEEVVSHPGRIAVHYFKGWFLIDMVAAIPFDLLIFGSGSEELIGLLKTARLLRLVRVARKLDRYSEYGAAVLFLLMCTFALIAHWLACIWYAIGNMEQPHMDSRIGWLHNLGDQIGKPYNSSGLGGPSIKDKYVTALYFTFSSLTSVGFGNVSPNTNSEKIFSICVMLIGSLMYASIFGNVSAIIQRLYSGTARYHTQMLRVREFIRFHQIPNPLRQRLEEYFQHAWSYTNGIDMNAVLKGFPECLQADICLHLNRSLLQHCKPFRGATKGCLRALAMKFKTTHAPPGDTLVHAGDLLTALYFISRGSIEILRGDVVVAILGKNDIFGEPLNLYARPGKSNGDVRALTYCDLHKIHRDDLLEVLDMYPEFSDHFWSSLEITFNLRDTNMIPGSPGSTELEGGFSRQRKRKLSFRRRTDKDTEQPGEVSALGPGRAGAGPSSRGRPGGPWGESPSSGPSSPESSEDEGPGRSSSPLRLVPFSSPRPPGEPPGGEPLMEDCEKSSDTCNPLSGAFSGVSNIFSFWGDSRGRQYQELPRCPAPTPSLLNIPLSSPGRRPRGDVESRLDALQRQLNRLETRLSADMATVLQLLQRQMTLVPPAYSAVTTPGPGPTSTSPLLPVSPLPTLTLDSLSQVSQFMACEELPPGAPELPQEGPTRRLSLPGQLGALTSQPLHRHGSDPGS", "assay": "primary screen, population patch clamp on CHO cells stably expressing hERG; higher = less effect of the substance", "units": {"hERG current change (%, negative = inhibition) at 10uM": "%"}, "values": [
      {"smiles": "OCCC1CN(Cc2ccsc2)CCN1C1CCCC1", "note": "(stereo not shown)", "hERG current change (%, negative = inhibition) at 10uM": -9.06},
      {"smiles": "c1ccc(-c2csc3ncnc(N4CCc5ccccc5C4)c23)cc1", "hERG current change (%, negative = inhibition) at 10uM": -1.81},
      {"smiles": "OCc1cn(-c2ccccc2)nc1-c1ccc2c(c1)OCCO2", "hERG current change (%, negative = inhibition) at 10uM": 5.83},
      {"smiles": "Cc1nc(Nc2cccc(C(C)O)c2)c2nnn(Cc3ccc(F)cc3)c2n1", "note": "(stereo not shown)", "hERG current change (%, negative = inhibition) at 10uM": 5.08},
      {"smiles": "Cc1ccc(CS(=O)(=O)c2ccc(C(=O)N3CCN(c4ccccn4)CC3)cc2[N+](=O)[O-])cc1", "hERG current change (%, negative = inhibition) at 10uM": -43.9},
      {"smiles": "CC(=O)Nc1cccc(OCc2cnc(Cl)s2)c1", "hERG current change (%, negative = inhibition) at 10uM": 11.4},
      {"smiles": "CCN(CC)CCN(C(=O)CCOc1ccccc1)c1nc2ccc(F)cc2s1.Cl", "hERG current change (%, negative = inhibition) at 10uM": -8.61},
      {"smiles": "CCC(=O)c1ccc(N2CCN(C(=O)c3cccc(F)c3)CC2)c(F)c1", "hERG current change (%, negative = inhibition) at 10uM": -41.6},
      {"smiles": "Cc1cc(C)n2cc(CSc3nnc(-c4ccccc4)o3)nc2n1", "hERG current change (%, negative = inhibition) at 10uM": -38.3},
      {"smiles": "COc1cc(O)c(C(CCN2CCOCC2)c2ccc(N(C)C)cc2)c(OC)c1", "note": "(stereo not shown)", "hERG current change (%, negative = inhibition) at 10uM": 7.96},
      {"smiles": "CN(C)CCCN(C(=O)C1COc2ccccc2O1)c1nc2ccc(F)cc2s1.Cl", "note": "(stereo not shown)", "hERG current change (%, negative = inhibition) at 10uM": -75.4},
      {"smiles": "COc1ccccc1N1CCN(Cc2ccc(F)cc2)CC1", "hERG current change (%, negative = inhibition) at 10uM": -14.7},
      {"smiles": "CCOC(=O)C1=C(COC(=O)CCOc2cc(C)ccc2C)NC(=O)NC1C", "note": "(stereo not shown)", "hERG current change (%, negative = inhibition) at 10uM": -26.5},
      {"smiles": "CCCc1cc(=O)[nH]c(SCC(=O)N2CCN(c3ccc(F)cc3)CC2)n1", "hERG current change (%, negative = inhibition) at 10uM": -15.2},
      {"smiles": "COc1ccccc1NC(=O)N1CCN(c2cc(-c3ccccc3)nc3ncnn23)CC1", "hERG current change (%, negative = inhibition) at 10uM": -68.3},
      {"smiles": "COc1c(O)ccc2c1-c1c3c(cc4c1C(C2)N(C)CC4)OCO3", "note": "(stereo not shown)", "hERG current change (%, negative = inhibition) at 10uM": -28.7},
      {"smiles": "CCc1cccc(C)c1NS(=O)(=O)c1cc(Br)cnc1N", "hERG current change (%, negative = inhibition) at 10uM": 8.34},
      {"smiles": "CCOc1nc2ccccc2cc1C=O", "hERG current change (%, negative = inhibition) at 10uM": -5.31},
      {"smiles": "Cc1ccccc1OCCCN1CCOCC1", "hERG current change (%, negative = inhibition) at 10uM": 9.44},
      {"smiles": "COc1ccc(OC)c(S(=O)(=O)NC(C)c2ccc(-n3ccnc3)cc2)c1", "note": "(stereo not shown)", "hERG current change (%, negative = inhibition) at 10uM": -25.1},
      {"smiles": "COc1ccc2cc([C@@H](C)C(=O)[O-])ccc2c1.[Na+]", "hERG current change (%, negative = inhibition) at 10uM": -2.41},
      {"smiles": "CC(CCc1ccccc1)NC(=O)CN1CCN(c2ccc(O)cc2)CC1", "note": "(stereo not shown)", "hERG current change (%, negative = inhibition) at 10uM": -37.1},
      {"smiles": "O=C(CN1C(=O)NC2(CCCCCC2)C1=O)N1CCN(S(=O)(=O)c2ccc(Cl)cc2)CC1", "hERG current change (%, negative = inhibition) at 10uM": -23.9},
      {"smiles": "CC(OCCN1CCCC1)(c1ccc(F)cc1)c1ccc(F)cc1.Cl", "hERG current change (%, negative = inhibition) at 10uM": -63.1},
      {"smiles": "CN(CCCNC(=O)CSc1cc(=O)n(C)c2ccc(Cl)cc12)Cc1ccccc1", "hERG current change (%, negative = inhibition) at 10uM": -61.2},
      {"smiles": "CCN1C(=O)c2cccc3c(S(=O)(=O)NCC4CCCO4)ccc1c23", "note": "(stereo not shown)", "hERG current change (%, negative = inhibition) at 10uM": 1.95},
      {"smiles": "O=C1N(Cc2cccc(Cl)c2)C[C@@H]2C[C@@H](c3c[nH]c4ccccc34)N3CCC[C@@]123", "hERG current change (%, negative = inhibition) at 10uM": -74.8},
      {"smiles": "CCN(Cc1ccccc1)S(=O)(=O)c1ccc(C(=O)N(CCCN(C)C)c2nc3c(C)c(C)ccc3s2)cc1.Cl", "hERG current change (%, negative = inhibition) at 10uM": -3.58}
    ]}
  ]
}
